Screens: PubChem, several laboratories
The list is not random: actives were taken first. Their share in the collection is about 3.1%.
KKLEB tox = reduces viability of KKLEB cystic fibrosis airway cells | KKLEB CF airway cells viability, ATPlite luminescence, overnight; hits give low values; cells stimulated with P. aeruginosa culture filtrate | activity change (cytotoxicity), % at 5 µM | hit rate 0.36% among 360,000 | AID 602141;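 active means corrected activity change at or below -50% at 5 µM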
HIF-2a inh = blocks HIF-2a reporter activity; 786-0 RCC cells HIF-2a reporter, luciferase luminescence, overnight; inhibition, % at 18.8 µM; hit rate 0.72% among 360,000; AID 624352;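 active means inhibition of the luminescence signal of 40% or more relative to plate controls, in a single-dose primary screen at 18.75 µM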
MITF TRPM1 inh = MITF TRPM1 promoter inhibition in SK-MEL-5 cells; SK-MEL-5 TRPM1 promoter luciferase, 24 h; inhibition, % at 12.5 µM; hit rate 0.83% among 330,000; AID 488899;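 active means mean inhibition across replicates of 60% or more, whatever share of single replicates reaches that level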
ABHD5 PLIN5 PPI = ABHD5-PLIN5 protein interaction inhibition; Split G. princeps luciferase complementation, luminescence, 4 h; inhibition, % at 4 µM; hit rate 0.78% among 360,000; AID 602281;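 active means inhibition above the mean inhibition across every tested compound plus 3 SD, cut at about 22% in these data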;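 further: 0% = DMSO only wells and the 100% control is not disclosed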
CF NFkB inh = blocks PAF-induced NF-kB reporter in cystic fibrosis cells | KKLEB NF-kB-GFP reporter, GFP fluorescence overnight | inhibition, % at 5 µM | hit rate 0.86% among 360,000 | AID 588850;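 active means at least 50% inhibition at 5 µM, scaled per plate between neutral and stimulator controls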;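 further: PAF is a Pseudomonas aeruginosa culture filtrate used as stimulus; plate controls were PAF-stimulated DMSO wells for no effect and unstimulated DMSO wells for full effect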
Peg3 promoter = inhibitors of Peg3 promoter; HeLa PEG-Prom luciferase reporter, luminescence, overnight; inhibition, % at 20 µM; hit rate 1.7% among 360,000;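 active means inhibition of at least 50% at 20 µM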
* = called active by the depositor.

Screening COC(=O)c1ccccc1NC1=C/C(=N\S(=O)(=O)c2ccc(C(=O)O)cc2)c2ccccc2C1=O returned KKLEB tox -61.7*, HIF-2a inh -19.6, MITF TRPM1 inh 90.1*, ABHD5 PLIN5 PPI -12.5, CF NFkB inh 97.4* and Peg3 promoter 104.9*.
For CCOC(=O)/C=c1\s/c(=C\c2ccc3cc(OC)ccc3c2)c(=O)n1CC(=O)NCc1ccc2c(c1)OCO2 the results were KKLEB tox -17.9, HIF-2a inh 6.0, MITF TRPM1 inh 8.2, ABHD5 PLIN5 PPI 0.9, CF NFkB inh -6.2 and Peg3 promoter 2.6.
C#CCOCCOCCOCCNc1nc(N2CCOCC2)nc(N2CCN(C(=O)CCCCCCCCCCNC(=O)[C@@H]([C@H](C)CC)n3cc(CCCCCN)nn3)CC2)n1 was read as KKLEB tox 7.6, HIF-2a inh -1.7, MITF TRPM1 inh 18.9, ABHD5 PLIN5 PPI 26.6*, CF NFkB inh 1.2 and Peg3 promoter 52.8*.
For Cc1ccc(C(=O)N2CCC(C(=O)c3ccc(F)cc3)CC2)cc1 the results were KKLEB tox -15.2, HIF-2a inh 6.2, MITF TRPM1 inh -5.6, ABHD5 PLIN5 PPI 0.5, CF NFkB inh 32.9 and Peg3 promoter 19.8.
Screening COc1cccc(NC(=O)CSc2nnc(-c3cc(C)n(-c4ccccc4)c3C)o2)c1 returned KKLEB tox -0.7, HIF-2a inh 41.8*, MITF TRPM1 inh 16.7, ABHD5 PLIN5 PPI 3.8, CF NFkB inh -6.5 and Peg3 promoter -76.9.
Screening COc1ccc(/C=C/C(=O)NCC(=O)N=Nc2c(O)[nH]c3ccc([N+](=O)[O-])cc23)cc1 returned KKLEB tox -44.9, HIF-2a inh 4.0, MITF TRPM1 inh 6.4, ABHD5 PLIN5 PPI -0.8, CF NFkB inh 78.4* and Peg3 promoter 42.0.
COc1ccc(-n2c(O)c(C=NC3CC3)c(=O)[nH]c2=O)cc1 was read as KKLEB tox -0.7, HIF-2a inh 2.6, MITF TRPM1 inh -5.2, ABHD5 PLIN5 PPI 0.6, CF NFkB inh -12.8 and Peg3 promoter -5.8.
Screening O=C(CCC(=O)OCC(F)(F)C(F)F)Nc1ccc(F)cc1F returned KKLEB tox -11.7, HIF-2a inh 19.7, MITF TRPM1 inh 2.2, ABHD5 PLIN5 PPI 4.6, CF NFkB inh -8.4 and Peg3 promoter 12.2.
`CCN(CC)C(=O)[C@H]1C[C@H](CC(=O)NCC23CC4CC(CC(C4)C2)C3)C(=O)N2CCc3c([nH]c4ccc(Cl)cc34)[C@]12C` gave KKLEB tox -6.0, HIF-2a inh -6.7, MITF TRPM1 inh 12.1, ABHD5 PLIN5 PPI -0.8, CF NFkB inh 25.2 and Peg3 promoter 59.5*.
`Cc1ccc(C2CC(C(F)F)n3ncc(C(=O)Nc4cnn(Cc5ccccc5C)c4)c3N2)cc1` (centres undefined) gave KKLEB tox -15.7, HIF-2a inh -6.0, MITF TRPM1 inh -0.2, ABHD5 PLIN5 PPI 13.4, CF NFkB inh 18.6 and Peg3 promoter 61.5*.
`Cc1cc(N)n2nc(C)c(-c3ccc(Cl)cc3)c2n1` gave KKLEB tox -19.0, HIF-2a inh 0.2, MITF TRPM1 inh 0.6, ABHD5 PLIN5 PPI -1.7, CF NFkB inh 2.9 and Peg3 promoter 14.7.
CCCCC(=O)NNC(=O)c1c(O)c2ccccc2[nH]c1=O was read as KKLEB tox 15.2, HIF-2a inh 11.1, MITF TRPM1 inh -1.1, ABHD5 PLIN5 PPI -3.4, CF NFkB inh -6.2 and Peg3 promoter 9.4.
`COCCNC(=O)c1ccc(Cl)c(S(=O)(=O)Nc2cccc(C)c2C)c1` gave KKLEB tox 8.8, HIF-2a inh 8.2, MITF TRPM1 inh -4.9, ABHD5 PLIN5 PPI -6.5, CF NFkB inh -22.6 and Peg3 promoter 9.9.
Cc1ccccc1OCC(O)Cn1c(=N)n(Cc2ccccc2)c2ccccc21 (centres undefined) was read as KKLEB tox -10.5, HIF-2a inh 9.9, MITF TRPM1 inh 17.7, ABHD5 PLIN5 PPI 15.6, CF NFkB inh 8.8 and Peg3 promoter 110.4*.
Screening CCOc1ccc(N(CC(=O)NC2CCCC2)S(=O)(=O)c2c(C)[nH]c(=O)[nH]c2=O)cc1 returned KKLEB tox 7.3, HIF-2a inh 9.2, MITF TRPM1 inh 1.5, ABHD5 PLIN5 PPI -2.3, CF NFkB inh -28.1 and Peg3 promoter 72.3*.
For CCN(CC)CCNc1ccc(CO)c2oc3cc(Cl)ccc3c(=O)c12 the results were KKLEB tox -13.5, HIF-2a inh 4.7, ABHD5 PLIN5 PPI -1.0, CF NFkB inh -109.1 and Peg3 promoter 100.8*.
CN(C)c1nc(=NCc2cccs2)ss1 was read as KKLEB tox 2.3, HIF-2a inh 2.9, MITF TRPM1 inh 41.0, ABHD5 PLIN5 PPI 77.8*, CF NFkB inh 7.5 and Peg3 promoter -6.0.
Screening CC(NC(=S)NC(=O)c1cccs1)c1ccccc1 (centres undefined) returned KKLEB tox -5.2, HIF-2a inh 0.0, MITF TRPM1 inh 2.9, ABHD5 PLIN5 PPI -6.8, CF NFkB inh -15.2 and Peg3 promoter 5.7.
`CN(Cc1ccccc1)c1nc(N)c([N+](=O)[O-])c(NCc2ccccc2)n1` gave KKLEB tox 0.6, HIF-2a inh 5.2, MITF TRPM1 inh -2.6, ABHD5 PLIN5 PPI -9.2, CF NFkB inh -18.2 and Peg3 promoter 38.3.
O=C(C[C@H]1C/C=C\C[C@H](NC(=O)OCC2c3ccccc3-c3ccccc32)C(=O)OC[C@H](Cc2ccccc2)NC1=O)N[C@H](CO)Cc1ccccc1 was read as KKLEB tox -17.1, HIF-2a inh -0.2, MITF TRPM1 inh 2.3, ABHD5 PLIN5 PPI -0.5, CF NFkB inh 15.6 and Peg3 promoter 75.3*.
`O=C1C(Cl)=C(N2CCC(C(=O)O)CC2)C(=O)c2ccccc21` gave KKLEB tox 1.2, HIF-2a inh -7.2, MITF TRPM1 inh 44.6, ABHD5 PLIN5 PPI -22.0, CF NFkB inh 13.7 and Peg3 promoter 5.0.
For Cc1ccc(N(CC2CO2)S(=O)(=O)c2ccc([N+](=O)[O-])cc2)cc1 (centres undefined) the results were KKLEB tox -1.1, HIF-2a inh 3.3, MITF TRPM1 inh 15.7, ABHD5 PLIN5 PPI 2.4, CF NFkB inh -10.6 and Peg3 promoter -5.0.
`CCOC(=O)c1cc2c(=O)n3cccc(C)c3nc2n(Cc2ccco2)c1=NC(=O)c1ccccc1` gave KKLEB tox 15.1, HIF-2a inh -17.2, MITF TRPM1 inh 14.1, ABHD5 PLIN5 PPI 22.3*, CF NFkB inh -124.2 and Peg3 promoter -23.4.
Screening Cc1[nH]c2ccccc2c1CCNC(=O)c1ccc2c(c1[N+](=O)[O-])C(=O)c1ccccc1C2=O returned KKLEB tox -16.4, HIF-2a inh -29.2, MITF TRPM1 inh 12.0, ABHD5 PLIN5 PPI 11.3, CF NFkB inh -11.4 and Peg3 promoter 101.5*.
CCOc1ccc(NC(=O)Cn2cncc2-c2ccc([N+](=O)[O-])cc2)cc1 was read as KKLEB tox -44.9, HIF-2a inh 7.3, MITF TRPM1 inh 35.8, ABHD5 PLIN5 PPI -5.1, CF NFkB inh -2.8 and Peg3 promoter 80.6*.
Screening CN(C)C(=O)COc1ccc2ccc(=O)oc2c1 returned KKLEB tox -4.7, HIF-2a inh 13.4, MITF TRPM1 inh -2.6, ABHD5 PLIN5 PPI 5.4, CF NFkB inh 7.9 and Peg3 promoter -1.8.
Screening CCCCC(CC)CN1CN(CC(CC)CCCC)CC(C)(N)C1 (centres undefined) returned KKLEB tox 0.2, HIF-2a inh -4.4, MITF TRPM1 inh 21.7, ABHD5 PLIN5 PPI 5.2, CF NFkB inh 7.5 and Peg3 promoter 102.8*.
Screening Cc1cccc(C)c1NC(=O)COc1ccc2c(C)c(Cc3ccccc3)c(=O)oc2c1C returned KKLEB tox -22.0, HIF-2a inh 15.8, MITF TRPM1 inh 13.1, ABHD5 PLIN5 PPI 0.1, CF NFkB inh 16.5 and Peg3 promoter 72.8*.
